According to PubChem BioAssay (NCI):
About 83,000 compounds went through this panel and 20% of them were active in at least one assay; those are over-represented in the sample as a whole.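 A percent growth of 40 corresponds to 60% growth inhibition; 0 means no net growth; -100 means all cells died. Active threshold: below 10.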 Activity calls are given as the source filed them.

Tests used:
Experiment in all cases: NCI-60 one-dose screen, 48 h (100 = growth as untreated, 0 = no growth, -100 = all killed)
Conditions in all cases: 10 µM unless noted
HCT-15 colon = tested on: HCT-15 colon
HT29 colon = tested on: HT29 colon
SNB-75 CNS = tested on: SNB-75 CNS
SNB-19 CNS = tested on: SNB-19 CNS
U251 CNS = tested on: U251 CNS
PC-3 prostate = tested on: PC-3 prostate
SK-MEL-5 melanoma = tested on: SK-MEL-5 melanoma
UACC-62 melanoma = tested on: UACC-62 melanoma
LOX IMVI melanoma = tested on: LOX IMVI melanoma
SK-MEL-28 melanoma = tested on: SK-MEL-28 melanoma
SK-MEL-2 melanoma = tested on: SK-MEL-2 melanoma
EKVX NSCLC = tested on: EKVX NSCLC
SN12C renal = tested on: SN12C renal
UO-31 renal = tested on: UO-31 renal
ACHN renal = tested on: ACHN renal
CAKI-1 renal = tested on: CAKI-1 renal
A498 renal = tested on: A498 renal
CCRF-CEM leukemia = tested on: CCRF-CEM leukemia
MOLT-4 leukemia = tested on: MOLT-4 leukemia
TK-10 renal = tested on: TK-10 renal

Measured: growth

C[C@@H](CO)[C@@H]1CC[C@]2(C(=O)N3CCN(C)CC3)CC[C@]3(C)[C@H](CC[C@@H]4[C@@]5(C)CC[C@H](O)C(C)(C)[C@@H]5CC[C@]43C)[C@@H]12
active: CCRF-CEM leukemia -5.45%
inactive: HCT-15 colon 44.3% | HT29 colon 17.6% | SNB-75 CNS 91.4% | SNB-19 CNS 68.7% | U251 CNS 24.1% | PC-3 prostate 64.1% | SK-MEL-5 melanoma 82.9% | UACC-62 melanoma 78.3% | LOX IMVI melanoma 38.7% | SK-MEL-28 melanoma 106% | SK-MEL-2 melanoma 90.1% | EKVX NSCLC 88.4% | SN12C renal 71.9% | UO-31 renal 64.7% | ACHN renal 89.6% | CAKI-1 renal 78.2% | A498 renal 89% | MOLT-4 leukemia 39.2%

COc1cc(-c2cc(-c3ccc(Nc4ncnc5cc(Cl)ccc45)cc3)nc(N3CCN(C)CC3)n2)cc(OC)c1OC
inactive: HCT-15 colon 64.4% | HT29 colon 81.7% | SNB-75 CNS 49.5% | SNB-19 CNS 102% | U251 CNS 106% | PC-3 prostate 82.2% | SK-MEL-5 melanoma 74.5% | UACC-62 melanoma 97% | LOX IMVI melanoma 86.2% | SK-MEL-2 melanoma 93.4% | EKVX NSCLC 102% | SN12C renal 88.6% | UO-31 renal 23.4% | TK-10 renal 136% | ACHN renal 75.4% | CAKI-1 renal 91% | A498 renal 102% | CCRF-CEM leukemia 52.5% | MOLT-4 leukemia 58.1%

O=C(Nc1ncc(Cc2ccccc2Cl)s1)c1cccs1
inactive: HCT-15 colon 32% | HT29 colon 43.6% | SNB-75 CNS 89.6% | SNB-19 CNS 82.9% | U251 CNS 60.8% | PC-3 prostate 64% | SK-MEL-5 melanoma 73.3% | UACC-62 melanoma 45.9% | LOX IMVI melanoma 62.5% | SK-MEL-2 melanoma 69.4% | EKVX NSCLC 77.7% | SN12C renal 82.5% | UO-31 renal 70.8% | ACHN renal 73.2% | CAKI-1 renal 41.8% | A498 renal 67.1% | CCRF-CEM leukemia 66.2% | MOLT-4 leukemia 61.7%

Cn1cc(-c2csc(-c3cn(C(=O)OC(C)(C)C)c4ccccc34)n2)c2ccnc(Cl)c21
inactive: HCT-15 colon 39.1% | HT29 colon 35.4% | SNB-75 CNS 46.8% | SNB-19 CNS 89.1% | U251 CNS 34.1% | PC-3 prostate 40.5% | SK-MEL-5 melanoma 81.4% | UACC-62 melanoma 78.2% | SK-MEL-28 melanoma 81.2% | SK-MEL-2 melanoma 96.5% | EKVX NSCLC 62.8% | SN12C renal 55.1% | UO-31 renal 58.4% | TK-10 renal 52.8% | ACHN renal 32.7% | CAKI-1 renal 80% | A498 renal 88.4% | CCRF-CEM leukemia 61.7% | MOLT-4 leukemia 66.8%

CN1CCN(C(=O)c2cc(-c3ccc4ncnc(N5CCc6cc(F)c(Cl)cc65)c4c3)cnc2N)CC1
active: HCT-15 colon 5.57% | SNB-75 CNS -35.3% | PC-3 prostate 1.89% | SK-MEL-5 melanoma -97.1% | UACC-62 melanoma -52.1% | LOX IMVI melanoma -41.4% | SK-MEL-2 melanoma -48% | EKVX NSCLC -10.2% | SN12C renal 9.07% | UO-31 renal 3.95% | ACHN renal 5.3% | CAKI-1 renal -33.3% | A498 renal -69.2% | CCRF-CEM leukemia 7.93% | MOLT-4 leukemia 1.54%
inactive: HT29 colon 13.6% | SNB-19 CNS 13% | U251 CNS 15.4%

COc1cccc(/C=C2\COc3ccc(O)cc3C2=O)c1
active: CCRF-CEM leukemia -0.603%
inactive: HCT-15 colon 40.6% | HT29 colon 37.8% | SNB-75 CNS 82.4% | SNB-19 CNS 65.6% | U251 CNS 45.1% | PC-3 prostate 76.8% | SK-MEL-5 melanoma 96.6% | UACC-62 melanoma 63.3% | LOX IMVI melanoma 18.7% | SK-MEL-2 melanoma 104% | EKVX NSCLC 98.4% | SN12C renal 30.1% | UO-31 renal 69.1% | TK-10 renal 101% | ACHN renal 84.7% | CAKI-1 renal 80.4% | A498 renal 104% | MOLT-4 leukemia 40.2%

CC(/C=C1\SC(=S)N(CC(=O)NC(Cc2c[nH]c3ccccc23)C(=O)O)C1=O)=C\c1ccccc1 (stereo not drawn)
inactive: HCT-15 colon 103% | HT29 colon 110% | SNB-75 CNS 87.2% | SNB-19 CNS 98.8% | U251 CNS 105% | PC-3 prostate 97.6% | SK-MEL-5 melanoma 96.4% | UACC-62 melanoma 88.3% | LOX IMVI melanoma 92.9% | SK-MEL-2 melanoma 110% | EKVX NSCLC 98.5% | SN12C renal 95% | UO-31 renal 63.9% | ACHN renal 96.5% | CAKI-1 renal 87% | A498 renal 107% | CCRF-CEM leukemia 104% | MOLT-4 leukemia 104%

COc1ccc2nc(SCC(=O)Nc3ccccc3C)[nH]c2c1
active: A498 renal -41.9%
inactive: HCT-15 colon 99.8% | HT29 colon 109% | SNB-75 CNS 82.5% | SNB-19 CNS 95% | U251 CNS 93.5% | PC-3 prostate 84.5% | SK-MEL-5 melanoma 95.7% | UACC-62 melanoma 84.5% | SK-MEL-28 melanoma 95.8% | SK-MEL-2 melanoma 101% | EKVX NSCLC 88.4% | SN12C renal 95.2% | UO-31 renal 74.3% | TK-10 renal 105% | ACHN renal 94.4% | CAKI-1 renal 88% | CCRF-CEM leukemia 87.5% | MOLT-4 leukemia 88.8%

O=C(/C=C/c1cccc(Cl)c1)c1cccc(OCCCCOc2cccc(C(=O)/C=C/c3cccc(Cl)c3)c2)c1
inactive: HCT-15 colon 83.6% | HT29 colon 76.1% | SNB-75 CNS 77.8% | SNB-19 CNS 91% | U251 CNS 68.7% | PC-3 prostate 92.2% | SK-MEL-5 melanoma 98.6% | UACC-62 melanoma 72.8% | SK-MEL-28 melanoma 99.2% | SK-MEL-2 melanoma 103% | EKVX NSCLC 106% | SN12C renal 92.9% | UO-31 renal 72% | TK-10 renal 109% | ACHN renal 100% | CAKI-1 renal 75.7% | A498 renal 96.9% | CCRF-CEM leukemia 84.4% | MOLT-4 leukemia 89%
